From PubChem BioAssay AID651958 (The Scripps Research Institute Molecular Screening Center, 2012)
In all, about 370,000 compounds went through this assay and about 2,000 (0.54%) were called active. Shown is part of a subset that was picked to be rich in actives. Unmarked numbers belong to inactive results. Rule as the data show it: active = inhibition above about 30%; inactive = the rest.

The compounds below were run on Crimean-Congo hemorrhagic fever virus L polyprotein viral ovarian tumor (vOTU) protease domain (assay: CCHFV vOTU protease inhibitors, primary screen, biochemical, Pep-AMC substrate, fluorescence (AID 651958; also: 0% = vehicle wells with enzyme and 100% = no enzyme wells)). Conditions: at 11.5 µM, hits give high values.
`O=C(O)c1ccc(NS(=O)(=O)c2ccc3c(c2)C(=O)c2cc(S(=O)(=O)Nc4ccc(C(=O)O)cc4)ccc2-3)cc1` gave an inhibition of 14.6%.
`O=C(CSc1nnc(COc2ccccc2)n1Cc1ccco1)c1ccc2ccccc2c1` was tested, and the inhibition was 7.39%.
In the case of `COCCNC(=O)c1onc(CSc2cccc(C)c2)c1C(=O)O`, the inhibition is reported as -0.14%.
For `Oc1c(C=Nc2cccc3nsnc23)ccc2ccccc12`, the inhibition was 86% (active).
Compound `CCC(C(=O)NCc1cccnc1)n1nc(C)c2sc3ccccc3c2c1=O` (stereo not given) has an inhibition of -2%.
With `Cc1noc(/C=C/c2ccco2)c1S(=O)(=O)N1CCC(C(=O)Nc2ccc(Cl)cn2)CC1` the inhibition was 2.84%.
For `O=C(COc1ccc(Cl)cc1)N1CCN(S(=O)(=O)c2ccc(Cl)cc2)CC1`, the inhibition was 9.84%.
In the case of `O=C1Nc2cc(C(=O)N3CCN(c4ccc(F)cc4)CC3)ccc2NC1CSCc1cccc(F)c1` (stereo not given), the inhibition is reported as 32.1% (active).
With `O=S(=O)(Nc1ccc(O)c2ccccc12)c1ccc(OC(F)(F)F)cc1` the inhibition was 72.5% (active).
`Clc1ccc(C(Cn2ccnc2)OCc2ccsc2Cl)c(Cl)c1` (stereo not given) was tested, and the inhibition was 9.88%.
`O=C(NC1CCCCC1)N1CCc2[nH]c3ccccc3c2C1` was tested, and the inhibition was 58.5% (active).
`Cc1ccc(S(=O)(=O)N[C@H](CO)C(C)C)cc1` was tested, and the inhibition was 6.27%.
Work on `Cn1c(CN2CCOCC2)nc2cc(NC(=O)c3ccc(Cl)cc3)ccc21` yielded an inhibition of -1.05%.
With `COc1ccc(-n2nnnc2C(c2cccc3ccccc23)N2CCC(n3c(=O)[nH]c4ccccc43)CC2)cc1` (stereo not given) the inhibition was 7.58%.
With `COc1ccccc1CNC(=O)COC(=O)c1cccs1` the inhibition was 0.12%.
`COc1ccc(NC(=O)CNC(=O)Cn2ccc3ccccc3c2=O)c(OC)c1` gave an inhibition of -6.81%.
`CC(C)CN1CCC1(C)C(=O)Nc1ccc(OC(F)F)cc1` (stereo not given) was tested, and the inhibition was 15.4%.
Work on `CCOc1ccc(CNC(=O)C2CC(=O)N(C3CCCC3)C2)cc1OC` (stereo not given) yielded an inhibition of 4.25%.
For `O=S1(=O)CC(N2CCN(CCO)CC2)CN1Cc1cn(Cc2ccc(Cl)cc2)nn1` (stereo not given), the inhibition was -2.07%.
With `O=C(CSc1nnc2c(n1)[nH]c1ccccc12)NC1CCCCC1` the inhibition was -13%.
`Cc1cc(OCCN2CCCC2)cc(C(C)C)c1` was tested, and the inhibition was -8.52%.
For `Cc1coc2c(O)cc3c(c12)OC1(N2CCCCC2)C(=O)NCCCC31` (stereo not given), the inhibition was 51.9% (active).
In the case of `Clc1ccc(C2=CSC3=Nc4cccc5cccc(c45)N23)cc1`, the inhibition is reported as 103% (active).
Compound `Cc1cc(N2CCNC[C@@H]2C)ccc1N1CC[C@H](O)C1` has an inhibition of -1.97%.
Work on `CSc1ccccc1NC(=O)CN(C)CC(=O)Nc1cccc(Br)c1` yielded an inhibition of 0.92%.
With `CCOC(=O)N(C)c1c(CC)nc2c(OCc3ccccc3C(=O)OC)cccn12` the inhibition was 15.9%.
`CSc1ccccc1NC(=O)c1cc(C2CC2)on1` gave an inhibition of 11.1%.
For `CCOC(=O)c1c(C)[nH]c2c1-c1ccccc1C(=O)C2=O`, the inhibition was 108% (active).
`CCOc1cc(NC(=O)c2ccccc2C(=O)O)c(OCC)cc1NC(=O)c1ccccc1F` was tested, and the inhibition was 35.5% (active).
With `O=C(Nc1ccc(S(=O)(=O)NCC2CCCO2)cc1)c1ccc(F)cc1` (stereo not given) the inhibition was 14%.
`CC(C)(C)n1nnnc1C(c1ccccc1F)N1CCN(C(=O)c2ccco2)CC1` (stereo not given) showed an inhibition of 9.18%.
Work on `O=C(Nc1cc(S(=O)(=O)Nc2ccc(Cl)cc2)ccc1O)c1ccc(F)cc1F` yielded an inhibition of 1.4%.
`COc1ccc(CN(Cc2ccco2)S(=O)(=O)c2ccc(S(=O)(=O)N3CCCC3)cc2)cc1` gave an inhibition of -4.58%.
Compound `COc1cc(CN2CCCN(C)CC2)c([N+](=O)[O-])cc1OC` has an inhibition of -3.03%.
For `CCN(CC(=O)NCc1cccs1)c1nnnn1-c1ccccc1`, the inhibition was -6.07%.
`COc1ccccc1N(CC(=O)Nc1ccc(C)cc1Cl)S(=O)(=O)c1cccs1` showed an inhibition of 1.37%.
Compound `CN1CCN(C(=O)C2=C[C@H](c3ccc4c(c3)OCO4)C[C@H](OCc3ccc(CO)cc3)O2)CC1` has an inhibition of -2.44%.
In the case of `COc1cccc(NC(=O)C(=O)c2cn(CC(=O)N3CCOCC3)c3ccccc23)c1`, the inhibition is reported as 40.2% (active).
With `CCc1ccc(OCC(=O)NCC(c2ccc(Cl)cc2)N2CCCCC2)cc1` (stereo not given) the inhibition was 31% (active).
`CC(C(=O)Nc1ccc(Cl)cc1Cl)N1CC=C(c2ccccc2)CC1` (stereo not given) showed an inhibition of -3.9%.
Compound `O=C(CCS(=O)(=O)c1ccccc1)Nc1ccc(Cl)c(Cl)c1` has an inhibition of 13.1%.
With `COC(=O)c1cc(C(=O)OCC(=O)Nc2cc(C)on2)cc([N+](=O)[O-])c1` the inhibition was 4.92%.
Work on `CCOc1cc(S(=O)(=O)NC2CC(C)(C)NC(C)(C)C2)ccc1F` yielded an inhibition of 13.1%.
Compound `Cc1cc(C(=O)COc2ccccc2[N+](=O)[O-])c(C)n1-c1cccc(S(=O)(=O)N2CCOCC2)c1` has an inhibition of 15.2%.
For `O=C(C(=O)N1CCC(CNS(=O)(=O)Cc2ccccc2)CC1)c1cc2ccccc2o1`, the inhibition was -0.44%.
Work on `O=C1C(Cl)=C(Oc2ccccc2)C(=O)c2ccccc21` yielded an inhibition of 6.2%.
With `CCCSc1nc(NCc2ccco2)c2c3c(sc2n1)COC(C)(CC)C3` (stereo not given) the inhibition was 30.9% (active).
In the case of `COc1ccccc1C1C(C#N)=C(N)Oc2c1c(-c1ccccc1)nn2-c1ccccc1` (stereo not given), the inhibition is reported as 31% (active).
`C=CCSC1=C(C#N)C(c2cc(Br)c(O)c(OC)c2)CC(=O)N1` (stereo not given) showed an inhibition of -4.94%.
In the case of `CCc1cc(C(=O)N(CC)CC(=O)Nc2c(F)cccc2F)sc1C`, the inhibition is reported as 19.1%.
Work on `CCc1ccc(/C=N/NC(=O)c2ccc(OC3CCCC3)cc2)s1` yielded an inhibition of 12.3%.
In the case of `O=C(Cc1ccc(NC(=O)C2CCCN(C(=O)CCc3ccccc3)C2)cc1)Nc1ccc(C(=O)N2CCOCC2)cc1` (stereo not given), the inhibition is reported as 23.1%.
`COc1ccc(S(=O)(=O)/N=C2\C=C(NS(=O)(=O)c3ccccc3)C(=O)c3ccccc32)cc1` was tested, and the inhibition was 65% (active).
For `Cc1ncc([N+](=O)[O-])n1CCOC(=O)c1ccc(Br)cc1`, the inhibition was -0.48%.
For `Cn1cc(CN2CCC(C(O)CCc3ccccc3)CC2)c(-c2ccccc2F)n1` (stereo not given), the inhibition was -4.04%.
In the case of `COc1cccc(CNC(=O)CCC2CCCN(C(=O)c3ccoc3C)C2)c1` (stereo not given), the inhibition is reported as -3.63%.
`CC(C(=O)N=Nc1c(O)n(C)c2ccc(Br)cc12)n1cnc2ccccc2c1=O` (stereo not given) was tested, and the inhibition was -4.46%.
`COc1ccc2c(c1)[C@@]13CCCCC1[C@@H](C2)NCC3` (stereo not given in full) gave an inhibition of -1.34%.
With `COc1ccc(C(N)c2csc(NC(=O)Nc3cccc(C(F)(F)F)c3)n2)cc1` (stereo not given) the inhibition was 36.4% (active).
Compound `CSCCC(NC(=O)COc1ccccc1)C(=O)N(C)CC(=O)Nc1ccc(C)cc1` (stereo not given) has an inhibition of 9.4%.
`CCOCCc1c(O)[nH]c(=S)[nH]c1=O` gave an inhibition of 5.12%.
`Cc1cc(NS(=O)(=O)c2ccccc2)no1` was tested, and the inhibition was -7.1%.
Compound `Cc1ccn2c(c1)nc(=O)c1cc(S(=O)(=O)N3CCC(C)CC3)ccc12` has an inhibition of -11.7%.
Compound `O=C(NCCc1c[nH]c2ccc(Cl)cc12)c1ccc([N+](=O)[O-])cc1` has an inhibition of -0.42%.
In the case of `COC(=O)[C@]12C[C@H](CC(=O)NCc3ccc(C)o3)C(=O)N(CCC3=CCCCC3)C1=C[C@H](C(C)(C)C)O[C@@H]2C`, the inhibition is reported as 29.6% (active).
`Cc1ccccc1CSc1nnc(-c2ccccc2)c(=O)[nH]1` was tested, and the inhibition was -2.29%.
`CC(C)c1ccc(OCC(=O)N2CCCN(C)CC2)cc1` gave an inhibition of 7.24%.
With `Cc1ccccc1-n1c(SCC(=O)Nc2cccc3ccccc23)nc(O)cc1=O` the inhibition was 32.7% (active).
`Cc1noc(C)c1S(=O)(=O)N(C)C[C@H]1OCCCC[C@@H](C)Oc2ccc(NC(=O)CCCN(C)C)cc2C(=O)N([C@H](C)CO)C[C@@H]1C` showed an inhibition of -8.1%.
`C#CCO[C@@H]1C[C@H](n2cnc3c(=O)[nH]c(NC(=O)C(C)C)nc32)O[C@@H]1CO` was tested, and the inhibition was -9.39%.
Compound `COc1cc2c(cc1OC)C(c1cccc([N+](=O)[O-])c1)=NCC2` has an inhibition of 10.7%.
`COc1ccc2c(c1)C(C)=CC(C)(C)N2C(=O)CNCc1ccc2c(c1)OCO2` was tested, and the inhibition was -2.62%.
`O=C(Nc1cccc(S(=O)(=O)N2CCCC2)c1)c1cncc(Br)c1` showed an inhibition of 6.4%.
In the case of `N#Cc1cccc(C(=O)NCC2CCN(C(=O)C(=O)c3cc4ccccc4o3)CC2)c1`, the inhibition is reported as 5.69%.
`CCOc1ccc(C(=O)Nc2ccc(S(=O)(=O)NCC3CCCO3)cc2)cc1OCC` (stereo not given) was tested, and the inhibition was 35% (active).
With `O=C(CNCc1ccco1)Nc1cc(S(=O)(=O)N2CCOCC2)ccc1N1CCCC1` the inhibition was -3.18%.
For `Cc1ccc(S(=O)(=O)N2CCN(C(=O)Cn3c(=O)cnc4ccccc43)CC2)c(C)c1`, the inhibition was 14.9%.
`COC(=O)C1=CN(c2c(C)cc(C)cc2C)C(N)=C(C#N)C1c1cccc(F)c1` (stereo not given) was tested, and the inhibition was 4.61%.
With `COC(=O)C1=C(c2cc3ccccc3s2)C[C@@H]2CC[C@H]1N2C(=O)NCCO` the inhibition was -0.84%.
`COC(=O)c1ccc(CN2C(=O)[C@]3(OCCC=C[C@H]3C)c3c(Br)cccc32)cc1` was tested, and the inhibition was 10.2%.
Work on `O=C(Nc1ccc(F)cc1)C(=O)c1cn(CC(=O)N2CCOCC2)c2ccccc12` yielded an inhibition of -0.24%.
Work on `O=[N+]([O-])c1cc(S(=O)(=O)Nc2cccc(Cl)c2)ccc1N=Nc1c(O)[nH]c2ccccc12` yielded an inhibition of -13%.
For `O=C(NCc1ccc(F)cc1)c1cc(C2CCCCN2C(=O)c2ccccn2)on1` (stereo not given), the inhibition was 11.8%.
Compound `CC1(C)CN(CCc2ccccc2)C(=O)[C@H]1CC(=O)Nc1ccc(Br)cc1` has an inhibition of 21.8%.
`COc1cccc(NC(=O)Nc2nnc(N3CCCCC3C)s2)c1` (stereo not given) gave an inhibition of 8.79%.
Work on `CSc1ncc(C(=O)Nc2ccc(C)cc2C)c(C)n1` yielded an inhibition of -3.39%.
For `Cc1ccc(NC(=O)CN(C)Cc2ccc(F)cc2)c([N+](=O)[O-])c1`, the inhibition was -3.76%.
For `Cc1ccc(S(=O)(=O)/N=S(\C)C(C)C)cc1` (stereo not given), the inhibition was -11.6%.
For `Cc1nnc(SC(C)C(=O)Nc2ccc(S(=O)(=O)NC3CCCCC3)cc2)s1` (stereo not given), the inhibition was 31.6% (active).
`COc1ccc(C(=O)N2CCN(c3ccc(C(C)=O)cc3F)CC2)cc1S(=O)(=O)NC1CC1` showed an inhibition of 12.2%.
